Experimental data from PubChem BioAssay (NCATS).
Results filed as inconclusive are left out. A number with no mark means an inactive call. Calls of active or inactive are those of the source.

Assay: qHTS assay for small molecule agonists of the antioxidant response element (ARE) signaling pathway (AID 651741; active = well fitted activation curve with a large enough effect in the signal ratio; the % refers to the signal ratio; also: potency is read from the fitted curve at half-maximal effect; as to activation: % of control where 0% means no effect)
Conditions: HepG2 ARE-bla reporter, beta-lactamase FRET ratio, 16 h; series mostly up to 96 µM
Summary of the method: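 CellSensor ARE-bla HepG2 cells (2,000/well) carrying ARE-driven beta-lactamase, exposed 16 h at 37 C. LiveBLAzer B/G FRET substrate added for 2 h at room temperature; fluorescence intensity read.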

Compound	Potency
Fc1ccc(Oc2ccnc3cc(Cl)cc(Cl)c23)cc1	21.7 µM (active)
COC(=O)N(OC)c1ccccc1COc1ccn(-c2ccc(Cl)cc2)n1	5.45 µM (active)
O=C(O)[C@@H]1[C@H](C(=O)O)[C@@]2(Cl)C(Cl)=C(Cl)[C@]1(Cl)C2(Cl)Cl	inactive
CCCCCCCCCCCCN(C)C	inactive
CCOP(=S)(OCC)SCn1nnc2ccccc2c1=O	54.5 µM (active)
CSC1=N[C@@](C)(c2ccccc2)C(=O)N1Nc1ccccc1	6.86 µM (active)
CCC[CH2][Sn]([Cl])([Cl])[CH2]CCC	1.93 µM (active)
CC(C)(C)c1ccc(CSc2cnn(C(C)(C)C)c(=O)c2Cl)cc1	0.0969 µM (active)
CC(c1ccc(O)cc1)(c1ccc(O)cc1)c1ccc(O)cc1	12.2 µM (active)

Assay: qHTS assay for small molecule activators of the p53 signaling pathway (AID 651743; active = well fitted activation curve with a large enough effect in the signal ratio, not every such curve was filed as active; the % refers to the signal ratio; also: potency is read from the fitted curve at half-maximal effect; as to activation: % of control where 0% means no effect)
Conditions: HCT-116 p53RE-bla, beta-lactamase FRET ratio, 16 h; activation: active compounds read high
Summary of the method: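 p53RE-bla HCT-116 cells carrying a beta-lactamase reporter under p53 response elements were exposed to compounds for 16 hours at 37 C. Reporter activity read as fluorescence after 2 hours at room temperature with LiveBLAzer B/G FRET substrate.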

Compound	Potency	activation
COC(=O)N(OC)c1ccccc1COc1ccn(-c2ccc(Cl)cc2)n1	5.01 µM (active)	–
CC[C@H]1CCCC(O[C@H]2CC[C@H](N(C)C)[C@@H](C)O2)[C@@H](C)C(=O)C2=C[C@@H]3[C@@H](C=C[C@@H]4C[C@@H](O[C@@H]5O[C@@H](C)[C@H](OC)[C@@H](OC)[C@H]5OC)C[C@@H]34)[C@@H]2CC(=O)O1 (stereo partly drawn)	–	-4.77%
O=C(O)[C@@H]1[C@H](C(=O)O)[C@@]2(Cl)C(Cl)=C(Cl)[C@]1(Cl)C2(Cl)Cl	–	-1.67%
CCCCCCCCCCCCN(C)C	–	0.386%
CCOP(=S)(OCC)SCn1nnc2ccccc2c1=O	–	2.43%
CC(c1ccc(O)cc1)(c1ccc(O)cc1)c1ccc(O)cc1	–	-9.57%
CC(C)N(C(=O)SCC(Cl)=C(Cl)Cl)C(C)C	–	-5.02%
CCC(C)c1cc([N+](=O)[O-])cc([N+](=O)[O-])c1O (stereo not drawn)	6.31 µM (active)	–

Assay: qHTS assay for small molecule activators of the nuclear factor-kappa B (NF-kB) signaling pathway (AID 651749; active = well fitted activation curve with a large enough effect in the signal ratio; the % refers to the signal ratio; also: % of control where 0% means no effect)
Conditions: NF-kB-bla ME-180 cells, beta-lactamase FRET ratio, 16 h; activation: active compounds read high
Summary of the method: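 NF-kB-bla ME-180 cells carrying a beta-lactamase reporter under an NF-kB response element, 2,000 cells/well, exposed to compound for 16 hr at 37C; FRET-based beta-lactamase fluorescence read-out of pathway activation.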

Compound	activation
CC[C@H]1CCCC(O[C@H]2CC[C@H](N(C)C)[C@@H](C)O2)[C@@H](C)C(=O)C2=C[C@@H]3[C@@H](C=C[C@@H]4C[C@@H](O[C@@H]5O[C@@H](C)[C@H](OC)[C@@H](OC)[C@H]5OC)C[C@@H]34)[C@@H]2CC(=O)O1 (stereo partly drawn)	-0.423%
O=C(O)[C@@H]1[C@H](C(=O)O)[C@@]2(Cl)C(Cl)=C(Cl)[C@]1(Cl)C2(Cl)Cl	-0.556%
CCOP(=S)(OCC)SCn1nnc2ccccc2c1=O	-3.08%
CC(C)N(C(=O)SCC(Cl)=C(Cl)Cl)C(C)C	-1.22%
CCC[CH2][Sn]1([CH2]CCC)[O]C(=O)C=CC(=O)[O]1	-3.15%
O=P(Oc1ccccc1)(Oc1ccccc1)Oc1ccccc1	-2%
